{
  "source": "PubChem BioAssay AID1508600",
  "about": "(Functional Genomics Laboratory (NCATS/FGL), 2020)",
  "note": "The whole screen tested about 53,000 sequences, of which about 3,700 (7%) were called active. This is one part of a sample in which actives are shown more often than they occur. A number with no mark means an inactive call.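 The calls were made as follows: active = gene knockdowns whose robust z-score for IL-1 alpha signal is at least 2 or at most -2, so actives lie on both sides; inactive = the rest.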",
  "data": [
    {"assay": "Components of the Cytosolic LPS Sensing Pathway: Gene Identification via Genome-wide siRNA Screen;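 also: robust z of the log signal after scaling to non-targeting control siRNA wells of the plate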", "conditions": "RAW264.7 macrophages, IL-1a HTRF, actives lie on both sides, screened at 100 nM (by protocol), cells primed 5 h with Pam3CSK4 first", "in_short": "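Supernatant IL-1a by HTRF from RAW264.7 cells primed with Pam3CSK4 (5 hours) and transfected with LipidA (24 hour) after 48h siRNA knockdown at 100 nM; cell viability checked with CellTiter-Glo.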", "values": [
      {"sequence": "GGGAGAAAUGCAAAUAUUUTT against Mbnl2", "z-score": -0.37},
      {"sequence": "CGAAGGACCAGGGAAUCUGTT against Tsg-5", "z-score": -0.793},
      {"sequence": "GGAGAAGGUAGUUCUGAAATT against Slc7a11", "z-score": -0.349},
      {"sequence": "GGCCUGCGUUCAGAAGAGUTT against Wrn", "z-score": "3.46 (active)"},
      {"sequence": "GCUACGGACCAUGUUCAAGTT against Nxpe4", "z-score": "2.93 (active)"},
      {"sequence": "GGCUUUGAAACAUAAGAACTT against Zfp472", "z-score": -0.553},
      {"sequence": "GGGAGCUACGUUCAGAAGUTT against Gckr", "z-score": 1.63},
      {"sequence": "CCCAAUCGGUUAAUUGUUGTT against Vcp", "z-score": "-2.37 (active)"},
      {"sequence": "GGCAUGUUGAUGGGAAUUUTT against Srp9", "z-score": 0.536},
      {"sequence": "GGUAGACUCUAGAUUAAGATT against Srrm2", "z-score": -0.58},
      {"sequence": "GUUCCACAAAGACCAUCAGTT against Olfr134", "z-score": 0.679},
      {"sequence": "GGAGAUAACACCGUUACUUTT against Olfr769", "z-score": 0.766},
      {"sequence": "CGUACCUAAGCAUACCAGCTT against Gpr20", "z-score": "4.94 (active)"},
      {"sequence": "GGUUAUAGGAAGGAAUUGCTT against Krt90", "z-score": "2.58 (active)"},
      {"sequence": "GGGAGCAAACGAGAAGAUATT against Gjd2", "z-score": "4.09 (active)"},
      {"sequence": "GGUGUUCGAGAAGCUGAAGTT against Haus7", "z-score": -0.371},
      {"sequence": "GCUACUCUCUAUUGGUUUUTT against Gpr45", "z-score": "2.45 (active)"},
      {"sequence": "GGCACGUUAUGAAGACCAGTT against Ttc6", "z-score": 1.49},
      {"sequence": "GGAUAAAGAAGGACUCAAATT against Tpbpb", "z-score": "-2.16 (active)"},
      {"sequence": "GCAGCAGACACUCUGUACATT against Pcbp4", "z-score": -0.0747},
      {"sequence": "GCUCCUAGGAACUUGGUUATT against Pacsin2", "z-score": 0.687},
      {"sequence": "GCACUCUGCCUGAAAUACCTT against Nlrp1a", "z-score": -0.376},
      {"sequence": "GGACUUAUCACUAUUUGCATT against Dlgap3", "z-score": 0.782},
      {"sequence": "GGGUUGUUUGCUGGUUUGUTT against Tmbim4", "z-score": 0.885},
      {"sequence": "CCUAGAUUAAAUACUCGGATT against Saxo2", "z-score": 1.45},
      {"sequence": "CCGGAUUCGAGAGGUGAUGTT against Lrrc52", "z-score": 0.0804},
      {"sequence": "GGUCAUCGAAUCUGGAGUATT against Pyroxd1", "z-score": -0.282},
      {"sequence": "GGUCCUUCAACGGAAGGGATT against Tagap", "z-score": 0.196},
      {"sequence": "GGACCUGGAUCUAUCCUACTT against Lrfn1", "z-score": -0.969},
      {"sequence": "GGAAGGGUAAAUUUAGAAGTT against Arrdc3", "z-score": "2.83 (active)"},
      {"sequence": "GGCUGCUUAUAAAAUUUUCTT against Mipep", "z-score": 0.398},
      {"sequence": "CCUUGCCUUUACUACCAGUTT against Olfr15", "z-score": -0.187},
      {"sequence": "GGAUUUUUGAUGAUGUGUCTT against Arfgap1", "z-score": -0.795},
      {"sequence": "GGCUGCUGAAGCAAAUAAGTT against Ankrd17", "z-score": "3.38 (active)"},
      {"sequence": "GCCAGUUCCUAUCUGGCUUTT against 4931428L18Rik", "z-score": 1.03},
      {"sequence": "GCCCACACUUGCUAAUGAATT against Ppp1r26", "z-score": 0.468},
      {"sequence": "GGCACAUGGAGUGGACAAGTT against Blvrb", "z-score": "3.2 (active)"},
      {"sequence": "GGAGAAGGGCCUGAAGUAUTT against Lsm5", "z-score": -1.77},
      {"sequence": "GCAACCUGCAGGCAGUAACTT against Nolc1", "z-score": 0.207},
      {"sequence": "GGCUUUUUUGCCAUUGCUATT against Wnt9b", "z-score": 0.19},
      {"sequence": "GGAAGACAUGAAAUUGUUCTT against Psma3", "z-score": "-2.69 (active)"},
      {"sequence": "CCUUGUUGCUCUGUCGAUCTT against Grina", "z-score": 0.0669},
      {"sequence": "GGAGCUACCUCUGGAUACATT against Tmem269", "z-score": 1.28},
      {"sequence": "GGUGAAAAUACAUUGCCAGTT against Plk4", "z-score": -0.712},
      {"sequence": "GGUACAUGAUCAAUUUAGATT against Tspyl4", "z-score": 0.726},
      {"sequence": "GGUCAUCGAUAAGAAAAGATT against Hunk", "z-score": -1.09},
      {"sequence": "GGUGUACCUCUGAAAAAAATT against Zbp1", "z-score": -1.5},
      {"sequence": "GGCUUUCGGUUAUGACCAATT against Alas2", "z-score": -0.385},
      {"sequence": "GGAUGGGUUUGAUCUUAAUTT against Il13ra2", "z-score": 0.519},
      {"sequence": "GGAGGCAUACAUGACAAAATT against Cop1", "z-score": 0.953},
      {"sequence": "CCUGCCUAGAUGUUUCAGCTT against Ifna13", "z-score": -0.196},
      {"sequence": "GGGCAGAAAACAACUGGAATT against Pappa", "z-score": -1.1},
      {"sequence": "GGACCUGGAGUAUAUGCUGTT against Mgat4f", "z-score": -0.611},
      {"sequence": "GGUUUGUGGUGAACUUUCATT against Lgals9", "z-score": 0.707},
      {"sequence": "GCAUGAUCAAAUUGUAUCUTT against Nde1", "z-score": "-2.21 (active)"},
      {"sequence": "CGAACUUCCAAAAAGUUCATT against A430005L14Rik", "z-score": -0.498},
      {"sequence": "GGUAUGAUGAAAAUACACATT against Mmp1a", "z-score": "2.56 (active)"},
      {"sequence": "GGAACUGGAAAUCUCAGAGTT against Pcdh12", "z-score": 0.447},
      {"sequence": "GGUUAAAAGAGGUGAUUAGTT against Mtfp1", "z-score": 1.9},
      {"sequence": "GGCUACACUCUGACAGCACTT against Znhit2", "z-score": -0.666},
      {"sequence": "GGAAAGAAACUUAAAGUGGTT against Tfdp1", "z-score": "2.64 (active)"},
      {"sequence": "GGAGAAGCUGUUUGUUCUGTT against Ftcd", "z-score": 0.507},
      {"sequence": "GGAUAUACAAGCACAAACUTT against Gjc3", "z-score": 0.432},
      {"sequence": "GGAGAAAGUCAAGAUCAAATT against Gpr4", "z-score": "2.12 (active)"},
      {"sequence": "GGAACUUGAAAUCGUAAUUTT against Magohb", "z-score": -0.121},
      {"sequence": "GGUUGGUUUGGAGAAGGCATT against Krt35", "z-score": "2.91 (active)"},
      {"sequence": "GGGCUCUAGCUAAAAACGATT against Med10", "z-score": 1.23},
      {"sequence": "GGAGACUAUUACCAUACUGTT against P4ha2", "z-score": -0.991},
      {"sequence": "GCAGUGAAGUCCAAGUUAGTT against Pold3", "z-score": -0.456},
      {"sequence": "CGAUGUAAGGAAAGAAAGGTT against Cd14", "z-score": -1.47},
      {"sequence": "GGAAGACUUGGCUACACAATT against Rab40c", "z-score": -1.04},
      {"sequence": "GCACAACAAGCGAUGUCAUTT against Myo9b", "z-score": "-2.13 (active)"},
      {"sequence": "GGUUAAGUGUGUUAAGUUCTT against Cipc", "z-score": 1.48},
      {"sequence": "GGUGAAUGGCAUGACCAUATT against Asb9", "z-score": 0.49},
      {"sequence": "GGGAAAUGACCUUCAUUGGTT against Rbl2", "z-score": 1.05},
      {"sequence": "GGCAAAUGGAAAAUUCUGCTT against Rlim", "z-score": 0.982},
      {"sequence": "UGUAUCUUUCUGUAGUUCUTT against Taar7e", "z-score": 0.195},
      {"sequence": "GGAAAAAGUGCAUUUAUGUTT against Prpf40a", "z-score": -1.16},
      {"sequence": "CCAGUGUAGAGCACAAAUCTT against Ahr", "z-score": "2.51 (active)"},
      {"sequence": "GGAUGAUCAAGACAAGCAGTT against Nobox", "z-score": -0.763},
      {"sequence": "GCAUCAAUUGUCAGGAAAUTT against Rev3l", "z-score": 0.807},
      {"sequence": "GGUCUAGAGUUACCAUUCATT against Aqp9", "z-score": -0.954},
      {"sequence": "GGAUUUGACCAGUAUAAGUTT against Ptgs2", "z-score": -1.05},
      {"sequence": "GCCGGAGUGCACAAUCAAATT against Rarres2", "z-score": 0.908},
      {"sequence": "GGAAACCUGGAAACAGUUUTT against Apol7c", "z-score": 0.377},
      {"sequence": "GCCUCUGGCAGAGAAAAGATT against 4930579K19Rik", "z-score": -1.78},
      {"sequence": "GGCUUCAUUCGUAGGCCAUTT against Smcr8", "z-score": 1.64},
      {"sequence": "GCCCUAGUGUCUGAAAAAATT against Sfrp5", "z-score": 0.864},
      {"sequence": "GCCGUGAUCGACUUGAAUATT against U2af1", "z-score": 0.763},
      {"sequence": "GCCUCCUGAAUGACCACAUTT against Klk1b27", "z-score": "2.29 (active)"},
      {"sequence": "GGGACUUUGAUUUUGAGAGTT against Ppp1r3f", "z-score": -1.58},
      {"sequence": "GGCUUCGUAGCUUUACAAATT against Abca6", "z-score": -0.846},
      {"sequence": "GGCUUCUGAUCUUACCUGGTT against Smim12", "z-score": 0.683},
      {"sequence": "GGCCGGAGCUUACGAUUUUTT against Camk2d", "z-score": 0.309},
      {"sequence": "GCAUCGUUUGUGAGAAUUUTT against Perp", "z-score": -0.61},
      {"sequence": "GCGCAAUAAGAUCUUCAUGTT against Ddx55", "z-score": 0.454},
      {"sequence": "GCCUUGUAGACCAGUUCUATT against 9530085L02Rik", "z-score": "2.15 (active)"},
      {"sequence": "GGAUACAGAAGGUUUUCUUTT against Abcd4", "z-score": -0.137},
      {"sequence": "GCAUUAGGAAUUCAAUUAGTT against Adamts1", "z-score": 0.813},
      {"sequence": "CCUCAACUCCCUGUCACACTT against Rnaseh2a", "z-score": 0.944},
      {"sequence": "GAAAUUAGAACAACUUUGGTT against 3830403N18Rik", "z-score": 0.442},
      {"sequence": "GGUAAGAAGACAAACACUCTT against Ly6g6d", "z-score": 0.237},
      {"sequence": "GGCCAUCUCCUUCAACUAUTT against Ugt2a1", "z-score": 1.24},
      {"sequence": "GGUUUCACAUUCAUCAACUTT against Ccdc14", "z-score": -1.02},
      {"sequence": "CCUGAUUGUCACUCCUUUUTT against Pde4b", "z-score": 0.753},
      {"sequence": "GGGUGUGUUGGAUACCUAUTT against Adig", "z-score": "2.03 (active)"},
      {"sequence": "GGUGAAAUCCAUUAAAGAATT against Fth1", "z-score": "-2.06 (active)"}
    ]}
  ]
}
